The list is not random: actives were taken first. Their share in the collection is about 2.3%.
Calb FLC – affects C. albicans growth with fluconazole; hit rate 0.57% among 300,000; AID 1979; growth inhibition, % (no concentration beside the values); C. albicans CaCi-2 (fluconazole-resistant clinical isolate) + fluconazole, Alamar Blue growth, 48 h;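 active = growth inhibition above about 58% in most replicates, limit read from the data, passing the limit was not always enough; inconclusive = exactly half the replicates above a set limit; inactive = most replicates below a set limit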;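 also: all wells also contain fluconazole at 8 µg/ml as a sub-toxic cotreatment; 0% = median of DMSO wells and 100% = median of geldanamycin control wells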
Rin1-Abl PPI inh – human Rin1-Abl interaction inhibition; TR-FRET Rin1/Abl binding, biochemical; inhibition, % at 7.35 µM; hit rate 0.4% among 360,000; in the data active = inhibition above about 5%, passing the limit was not always enough
TPT1 inh – blocks Candida albicans tRNA 2'-phosphotransferase; recombinant caTPT1, FP RNA substrate dephosphorylation; inhibition, % at 5 µM; hit rate 0.81% among 300,000; AID 1962;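 active = inhibition above the mean of all tested compounds plus 3 SD, set per screening campaign, cut at about 24% in these data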;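 also: plate controls were DMSO alone for no effect and ferristatin control at 100 nM for full effect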
Rpn11 block – inhibitors of human proteasome Rpn11. AID 588493. human 26S proteasome, Ub4-pepOG fluorescence polarization; 20S core pre-blocked with epoxomicin. inhibition, % at 20 µM. hit rate 0.59% among 360,000. O00487;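 active = inhibition at 20 µM, scaled to each plate's controls, above about 33%, limit read from the data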
IDE act – activators of human insulin-degrading enzyme in cells; hit rate 0.073% among 340,000; AID 493087; activation, % at 5.96 µM; P14735; HEK cells, FAbeta-B cleavage, fluorescence polarization; 0% vehicle, 100% cell-free pure enzyme wells;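 active = activation above the mean of all tested compounds plus 3 SD, set per screening campaign, cut at about 17% in these data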
IDE inh – inhibits human insulin-degrading enzyme in HEK cells; P14735; FAbetaB cleavage, fluorescence polarization; inhibition, % at 5.59 µM; hit rate 0.41% among 320,000;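 active = percent inhibition above the average of all tested compounds plus 3 SD, set per screening campaign, cut at about 16% in these data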;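 also: IDE supplied by intact live HEK cells; FP after avidin binding of uncleaved biotin substrate so inhibition keeps polarization high; 0% = DMSO wells and 100% = 60 µM reference IDE inhibitor Ii1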
TPT1 inh confirm – confirmation of Candida albicans TPT1 inhibitors | hit rate 74% among 2,400 | inhibition, % at 5 µM | AID 2149 | recombinant caTPT1, fluorescence polarization, RNase T1 coupled | shares compounds with TPT1 inh;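 active = inhibition above the primary screen limit, the mean inhibition of all tested compounds plus 3 SD, cut at about 25% in these data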
RNase T1 counter – counter-screen for TPT1 inhibitors: inhibitors of Aspergillus oryzae RNase T1. shares compounds with TPT1 inh. RNase T1 cleavage, fluorescence polarization, 1536-well. inhibition, % at 5 µM. hit rate 83% among 2,400;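 active = inhibition above the solvent-only control well mean plus 3 SD, limit set per screening run, cut at about 23% in these data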;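 also: plate controls were DMSO wells with enzyme for no effect and wells without RNase T1 for full effect; inhibitors block cleavage so intact labeled substrate keeps polarization high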
IDE cell inh cf – cellular human IDE inhibition, confirmation; shares compounds with IDE inh; HEK cells, FAbetaB cleavage, fluorescence polarization; inhibition, % at 5.59 µM; hit rate 51% among 1,200; AID 435028;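 active = mean inhibition across triplicate wells above the cutoff set by the earlier primary insulin-degrading enzyme screen, cut at about 16% in these data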;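 also: 0% = DMSO wells and 100% = 60 µM reference IDE inhibitor Ii1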
HEK293 tox – HEK cell cytotoxicity, counter-screen for IDE inhibitors; shares compounds with IDE inh; HEK293 cytotoxicity, ATP luminescence; inhibition, % at 5.59 µM; hit rate 28% among 1,200; AID 449730; in the data active = inhibition above about 22%;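 also: 0% = vehicle wells and 100% = reference cytotoxic drug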
Rpn11 inh conf – confirmation of human proteasome Rpn11 inhibitors | purified human 26S proteasome, Ub4-pepOG fluorescence polarization; proteasome pretreated with epoxomicin | hit rate 29% among 1,900 | AID 602318 | shares compounds with Rpn11 block | inhibition, % at 20 µM
MMP-2 counter – MMP-2 (human) inhibition counter-screen; hit rate 4% among 1,900; shares compounds with Rpn11 block; inhibition, % at 20 µM; recombinant MMP-2, FRET peptide cleavage fluorescence;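 also: human MMP-2 activated beforehand with APMA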
Thrombin inh – thrombin (bovine) inhibition counter-screen; shares compounds with Rpn11 block; bovine thrombin cleavage of Ub4-pepOG, fluorescence polarization; inhibition, % at 20 µM; hit rate 13% among 1,900; AID 602333;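 active = mean inhibition at least 40% at 20 µM, or signal 3 deviations below plate average, so some actives read negative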;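 also: plate controls were thrombin with DMSO for no effect and buffer wells lacking thrombin for full effect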
* hit, by the source's call; ? = inconclusive; . = no result given. Rule as the data show it, unless noted: active = inhibition above about 40%; inactive = the rest.

SMILES | Calb FLC | Rin1-Abl PPI inh | TPT1 inh | Rpn11 block | IDE act | IDE inh | TPT1 inh confirm | RNase T1 counter | Rpn11 inh conf | MMP-2 counter | Thrombin inh | others
O=C1NC(=O)N(CCc2ccc(F)cc2)C(=O)/C1=C/c1ccco1 | 2.2 | -0.5 | 60.5* | 71.0* | 1.6 | 8.8 | 13.7 | 15.1 | 28.7 | 36.8 | -1.0
CCCN(CCC)C1CCc2ccc(O)cc2C1 (stereo not given) | . | -1.5 | -0.7 | -9.7 | -1.1 | -5.1 | . | . | . | . | .
COc1cc(/C=C/C(=O)c2c(O)n(CCc3ccccc3)c(=O)[nH]c2=O)ccc1O | 0.6 | -2.5 | 62.8* | 53.0* | -7.5 | 11.4 | 69.2* | 89.3* | 60.8* | 5.4 | 31.5
O=C(N/N=C/c1c(O)n(CCc2ccccc2)c(=O)[nH]c1=O)c1ccccc1O | ? | -3.5 | 38.4* | 57.5* | 1.3 | 2.5 | 43.0* | 55.7* | 61.5* | -15.3 | 36.3
COc1cc2[nH]c(=O)n(-c3cccc(Cl)c3)c(=O)c2cc1OC | 2.0 | 4.7 | -0.9 | 0.4 | 4.8 | 4.0 | . | . | . | . | .
Cn1c(O)c(/C=N/c2ncccn2)c(=O)n(C)c1=O | 13.0 | 2.6 | 6.3 | 6.9 | -9.1 | 1.4 | . | . | . | . | .
COc1ccc(Cn2c(N)c(C(=O)NCc3ccco3)c3nc4ccccc4nc32)cc1 | 1.1 | -0.6 | 48.3* | 67.0* | -1.0 | 1.4 | 10.0 | 14.3 | -2.0 | -37.1 | -4.3
Cc1ccc(/C=C2\C(=O)NC(=S)N(c3ccc(F)cc3)C2=O)o1 | -5.9 | 5.0 | . | 41.3* | 3.4 | . | . | . | 44.2* | 54.9* | 56.6*
COc1ccc([N+](=O)[O-])cc1N=Cc1c(O)n(CCc2ccccc2)c(=O)n(C(C)C)c1=O | 23.6 | -5.3 | 37.9* | 12.8 | 3.4 | -1.5 | 5.9 | 14.9 | . | . | .
O=C(NCC1=C(c2cccc3ccccc23)C[C@@H]2CC[C@H]1N2Cc1ccco1)c1cccnc1 | . | 0.5 | . | 2.5 | . | . | . | . | . | . | .
COc1ccc(-n2c(O)c(/C(C)=N/Nc3ccccc3)c(=O)[nH]c2=O)cc1 | -3.5 | -2.4 | -7.7 | -0.3 | -0.5 | 4.7 | . | . | . | . | .
CC1C2Cc3ccc(O)cc3[C@]1(C)CCN2CCc1ccccc1 (stereo not given in full) | . | -6.9 | . | 2.4 | 1.3 | 6.2 | . | . | . | . | .
O=c1[nH]c(=O)n(-c2cccc(F)c2)c(O)c1/C=C1\C=Nc2ccccc21 | -6.8 | 1.6 | 37.5* | 62.4* | -8.0 | 2.0 | -56.7 | -38.7 | 9.1 | -21.6 | 3.3
O=c1[nH]c(=O)n(-c2ccccc2)c(O)c1/C=C/C=Nc1ccccc1 | ? | -7.0 | 157.4* | . | -25.7 | 33.8* | 165.7* | 159.9* | . | . | . | IDE cell inh cf=35.0*;HEK293 tox=2.6
Cc1cccc(N2C(=O)/C(=C/N3CCN(C(=O)c4ccco4)CC3)C(=O)NC2=S)c1 | -3.5 | -2.8 | 30.3* | 50.5* | 4.6 | -1.2 | 13.1 | 15.3 | 18.7 | 9.8 | 14.1
CCN(CC)c1ccc(/C=C/[N+](=O)[O-])cc1 | -2.1 | -2.9 | 126.8* | 67.9* | -74.1 | 6.0 | 117.8* | 116.9* | 50.1* | -45.4 | 53.0*
CSc1ccc(C(=O)C2CCCN(CCCn3cccn3)C2)cc1 (stereo not given) | -12.9 | 3.6 | 0.4 | -3.8 | 2.9 | -0.8 | . | . | . | . | .
CC(Cc1ccccc1)N1C(=O)c2ccccc2C1=O (stereo not given) | 6.0 | 2.9 | -1.2 | 0.2 | 4.3 | 1.1 | . | . | . | . | .
O=[N+]([O-])c1ccc(-[n+]2c(-c3ccccc3)cc(-c3ccccc3)cc2-c2ccccc2)cc1 | -1.5 | -0.6 | -4.1 | -3.7 | 1.2 | 2.4 | . | . | . | . | .
COc1ccc(CN2C(=O)NC(=O)/C(=C\c3ccco3)C2=O)cc1 | -5.7 | -0.9 | 79.9* | 43.9* | -9.3 | 8.8 | 32.9* | 47.1* | 121.8* | 20.5 | 22.0
Cc1ccnc(-n2c(C)cc(C=C3C(=O)N(C)C(=S)N(C)C3=O)c2C)c1 | 1.4 | -1.5 | 52.0* | 47.3* | 2.0 | 2.5 | 23.9 | 33.2* | -5.1 | 27.5 | -42.4
O=C1NC(=O)N(c2ccccc2)C(=O)/C1=C/c1ccc(Sc2ccccc2)o1 | 9.7 | -3.5 | 0.6 | 3.1 | -10.0 | 2.6 | . | . | . | . | .
O=C(O)c1ccc(-n2c(O)c(/C=C3\C=Nc4ccccc43)c(=O)[nH]c2=O)cc1 | 3.1 | 4.4 | 16.5 | 11.5 | -2.4 | -2.2 | . | . | . | . | .
CN(C)c1ccc(/C=C2\C(=O)NC(=O)N(CCc3ccc(F)cc3)C2=O)cc1 | 5.4 | 1.1 | 29.6* | 50.4* | -1.7 | 1.0 | 66.8* | 86.5* | 10.4 | 0.7 | -90.1
O=C1NC(=S)N(c2ccccc2)C(=O)/C1=C/c1ccco1 | 0.8 | 4.5 | 12.3 | 75.6* | 2.2 | 13.7 | . | . | 90.3* | 60.9* | 24.1
SMILES | Calb FLC | Rin1-Abl PPI inh | TPT1 inh | Rpn11 block | IDE act | IDE inh | TPT1 inh confirm | RNase T1 counter | Rpn11 inh conf | MMP-2 counter | Thrombin inh | others
Cc1cccc(N2C(=O)NC(=O)/C(=C\c3cnc(-c4ccccc4)nc3)C2=O)c1 | 2.5 | -2.7 | 4.0 | 2.2 | 1.0 | 5.5 | . | . | . | . | .
CCOc1ccccc1-n1c(O)c(C=Nc2ccc(N(CC)CC)cc2)c(=O)[nH]c1=O | 3.8 | 2.4 | 81.3* | 55.6* | -0.8 | -8.9 | 75.2* | 89.3* | 49.1* | 2.6 | 37.7
CN=C1CN(O)C(c2ccccc2)=c2cc(Cl)ccc2=N1 | . | -2.8 | -1.9 | 1.2 | 5.4 | -0.9 | . | . | . | . | .
CCC(=NCc1cc(OC)cc(OC)c1)c1c(O)n(C)c(=O)n(C)c1=O | -2.7 | 4.2 | -0.6 | -0.6 | 1.2 | 9.1 | . | . | . | . | .
Cc1ccc(Cn2cc(C=O)c(-c3ccc(C)cc3)n2)cc1 | 3.9 | -2.3 | 0.2 | 37.1* | 0.8 | -5.0 | . | . | 3.3 | 3.1 | -16.1
CN1C(=O)/C(=C/c2cccn2-c2ccc3ccccc3c2)C(=O)NC1=S | -11.6 | 1.1 | 38.0* | 2.9 | -11.1 | 2.7 | 16.9 | 20.6 | . | . | .
CC1C(c2cccs2)=[N+]([O-])C(C)(C(=O)c2cccs2)N1O (stereo not given) | 2.7 | -7.5 | 0.2 | -2.0 | 5.5 | -0.9 | . | . | . | . | .
CC1([N+](=O)[O-])COP(=O)(Nc2cccc(F)c2)OC1 (stereo not given) | . | 3.0 | . | -5.3 | 2.0 | . | . | . | . | . | .

Screens as filed in PubChem.
